AmpC inh detg: blocks E. coli AmpC beta-lactamase in detergent assay | AmpC hydrolysis of nitrocefin, absorbance 480 nm, 0.01% Triton | Potency, µM (top dose mostly 114 µM), most hits filed as inhibitors | hit rate 0.041% among 370,000; note: nearly all actives have a fitted effect of over 25% in size
Target sequence (P00811 whole entry, looked up): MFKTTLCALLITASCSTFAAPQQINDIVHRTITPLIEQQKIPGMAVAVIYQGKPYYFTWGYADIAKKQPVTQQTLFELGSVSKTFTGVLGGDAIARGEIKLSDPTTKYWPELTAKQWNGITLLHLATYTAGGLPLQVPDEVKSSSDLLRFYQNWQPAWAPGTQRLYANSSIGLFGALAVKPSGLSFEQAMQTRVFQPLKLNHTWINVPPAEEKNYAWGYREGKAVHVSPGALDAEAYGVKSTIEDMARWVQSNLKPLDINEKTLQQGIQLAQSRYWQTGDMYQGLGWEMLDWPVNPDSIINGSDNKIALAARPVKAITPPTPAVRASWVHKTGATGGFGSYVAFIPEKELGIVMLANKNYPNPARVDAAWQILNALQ
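20 mM phosphate pH 7.0 + 0.01% (detergent screen) or 0.0001% Triton X-100; 5.3 nM AmpC reagent; cpd preinc 15 min RT; nitrocefin (800 uM stock) to start; A480 q20 s × 4 min; Activity was normalised to no-enzyme and no-compound control wells.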
AMA1 RON2 block: AMA1-RON2 (P. falciparum) interaction inhibition; AlphaScreen AMA1-biotinylated RON2 peptide binding; hit rate 0.2% among 360,000; AID 720542; Potency, µM (highest dose often 58.2 µM), most hits filed as inhibitors; note: nearly all actives have a fitted effect of over 45% in size
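AMA1 (3D7) with his tag at 25 nM final met compounds first, then biotinylated RON2 peptide at 25 nM; detection used donor plus acceptor beads, 10 µg/mL apiece, read by AlphaScreen after 30 min at room temperature.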
RE007 growth inh: less growth of the S. pombe RE007 Vpr strain; S. pombe RE007 Vpr strain, BacTiter-Glo ATP luminescence, 24 h; Potency, µM (top dose mostly 92.2 µM), usual class: inhibitors; hit rate 0.21% among 360,000; active = well fitted falling curve with a large enough effect; inconclusive = small, poorly fitted or top-dose-only effect; inactive = no such curve, though single readings can be large or run the other way; note: nearly all actives have a fitted effect of over 50% in size
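Fission yeast strain RE007, carrying one chromosomally integrated HIV-1 vpr copy, was seeded at OD 0.01 in PMG+AL medium with 23 nL pinned compound. After 24 h at 30 °C and 99% humidity, viability was read by BacTiter-Glo luminescence.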
AmpC inh no detg: inhibitors of E. coli AmpC beta-lactamase without detergent; P00811; AmpC nitrocefin hydrolysis, absorbance 480 nm, 0.0001% Triton; Potency, µM (titrated, usually from 57.1 µM), usual class: inhibitors; hit rate 0.52% among 330,000; AID 485341; note: nearly all actives have a fitted effect of over 20% in size
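20 mM phosphate pH 7.0 + 0.01% (detergent screen) or 0.0001% Triton X-100; 5.3 nM AmpC reagent; cpd preinc 15 min RT; nitrocefin (800 uM stock) to start; A480 q20 s × 4 min; Activity was normalised to no-enzyme and no-compound control wells.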
Hits are given with their value; – = inactive; ? = inconclusive; · = not tested or not shown; [ ] = another dose, or the depositor's remark. Rows were chosen to be rich in hits. Some 0.79% of all compounds tested hit in one or more screens of this group. Unless noted, calls come from the whole dose curve; as a rule, active = well fitted curve in the direction sought with a large enough effect; inconclusive = small, poorly fitted or top-dose-only effect, or another doubt; inactive = no such curve, though single readings can be large; an effect the other way counts as inactive or inconclusive.

SMILES	AmpC inh detg	AMA1 RON2 block	RE007 growth inh	AmpC inh no detg
c1ccc(-c2cn3c4c(sc3n2)CCCC4)cc1	–	–	25µM	–
CCOC(=O)N1CCC(c2cc(=O)n3[nH]cc(C(=O)OC)c3n2)CC1	?	–	–	7.9µM
COc1ccc(CCn2c(SCC(=O)Nc3cc(C)on3)nc3ccsc3c2=O)cc1OC	–	–	–	0.316µM
O=C1C(Cl)=C(Nc2ccc3cn[nH]c3c2)C(=O)c2ccccc21	–	–	32µM	–
CCN(CC)C(=O)CSC(Nc1ccc(F)cc1)=C(C#N)C#N	–	–	–	14µM
Cn1nnnc1SCCCNCc1cccc(OCc2ccccc2F)c1	–	·	·	·
CCc1ccc(N(C(=O)C(F)(F)F)C(C(=O)NC2CCCCC2)c2ccncc2)cc1 (configuration not stated)	–	–	–	0.56µM
O=C(NC1CCCCC1)c1ccc(CSc2nc3ccncc3n2Cc2ccccc2)cc1	–	·	·	·
O=C(Nc1ccc(F)cc1Cl)c1cnc(N2CCOCC2)c2ccccc12	–	·	·	·
CCN(CC)c1ccc(C2Nc3cccc4cccc(c34)N2)cc1	–	–	–	–
CCOC(=O)C1=C(C)N(C[C@@H]2CC[C@@H](Cc3ccc(-c4ccccc4)cc3)O2)C(=O)NC1c1ccc(C(F)(F)F)cc1 (some centres not stated)	·	–	–	–
O=C(Nc1ccc2cn[nH]c2c1)c1c(Cl)cccc1Cl	–	–[11.6 µM]	–	–
CN(C)c1ccc(NC2=C(Cl)C(=O)c3ccccc3C2=O)cc1	?	7.9µM	?	–
CC(C)(C)c1cc(CCC(=O)NNC(=S)NC(=O)c2ccccc2)cc(C(C)(C)C)c1O	–	–	–	1.58µM
O=C(NCc1cccs1)c1cc(-c2cccs2)on1	–	–	–	–
O=C(C1CCN(C2CC(=O)N(c3ccc(F)cc3)C2=O)CC1)N1CCOCC1 (configuration not stated)	–	–	50µM	–
COC(=O)C1=C(C)NC(=O)/C1=C\c1cc(C)n(-c2cc(C)cc(C)c2)c1C	–	?	10µM	–
COC(=O)c1c(-c2ccc(Cl)cc2)noc1N1CCN(c2cc(C)ccc2C)CC1	–	·	·	·
Cc1ccc(CN2C(=O)C(O)(c3c[nH]c4ccccc34)c3cc(Cl)ccc32)cc1 (configuration not stated)	–	·	·	·
CC(=O)Nc1ccc(S(=O)(=O)N2CCN(S(=O)(=O)N3CCCCC3)CC2)cc1	–	–	–	–
CCOC(=O)c1[nH]c2ccccc2c1NC(=O)CC(C)C	–	–	–	–
Oc1ccccc1NCC(O)Cn1ccc2ccccc21 (configuration not stated)	?	?	–	–
COc1ccc(N2CCC(CNC(=S)Nc3cccc(OC)c3)C2)cc1 (configuration not stated)	–	·	·	–
COc1ccc(C)cc1NC(=O)CSc1nc(=O)n(Cc2cccnc2)c2c1CCC2	–	·	·	·
CC(C)CCNC(=O)CSc1nc2ccccc2nc1Cc1ccccc1	–	·	·	·
SMILES	AmpC inh detg	AMA1 RON2 block	RE007 growth inh	AmpC inh no detg
Cc1ccc(OCC(=O)Nc2ccc(C(=O)OCc3cc(=O)n4ccsc4n3)cc2)cc1C	–	·	·	·
CCN(CC)c1ccc(NC(=O)Nc2ccccc2)cc1	–	?	–	–
Cc1nnc(SCc2ccc(Cl)cc2)c2cc3occc3n12	–	·	·	·
Cc1ccc(Cl)cc1-n1c(=O)c2sc3ccccc3c2n(CC(=O)NC2CCCC2)c1=O	–	·	·	·
Cc1nc2ccc(C(C(F)(F)F)(C(F)(F)F)C(F)(F)F)cc2[nH]1	–	–	28µM	–
Cc1ccc(NC(=O)C2CCCN(S(=O)(=O)c3ccc4c(c3)CCCC(=O)N4)C2)cc1Cl (configuration not stated)	–	·	·	·
CC1=C/C(=N\Nc2ccccc2[N+](=O)[O-])CC(C)(C)C1	–	3.5µM	–	–
COc1cccc(Nc2nc3ccccc3c(=O)[nH]2)c1	–	–	–	10µM
COCc1nnc(NC(=O)c2ccc(S(=O)(=O)N(C)c3ccccc3)cc2)o1	?	–	–	40µM
CCN(CC(=O)Nc1ccc(NC(C)=O)cc1)C(=O)/C=C/c1ccccc1	?	–	–	–
Cc1cc(N2CCOCC2)ccc1/C=C\[N+](=O)[O-]	–	–	7.9µM	–
CCN(CC(=O)Nc1ccc(NC(C)=O)cc1)C(=O)/C=C/c1cn(-c2ccccc2)nc1-c1cccs1	?	–	–	25µM
Cc1ccccc1NC(=O)CSc1nc(N)c2c3c(sc2n1)CSC(C)(C)C3	?	–	–	16µM
CCCCSc1nc2c(cnn2-c2ccc(F)cc2)c(=O)[nH]1	?	–	–	39.8µM
O=c1[nH]c(NC2CCCCC2)c([N+](=O)[O-])c(=O)[nH]1	89µM	–	–	–
